From PubChem BioAssay AID1240 (Sanford-Burnham Center for Chemical Genomics, 2008)
Values joined by “and” are separate entries in the source; they are usually repeats but may differ in a detail not shown here. Identical values can stand only once. About 800 (1.6%) of roughly 50,000 compounds showed an effect of 50% or more. Only a selection was taken, and strong results are over-represented in it overall.

molecular target: Bcl-2-like protein 10 (Homo sapiens) (UniProt Q9HD36); test: Phenotype converters, Bcl-B/TR3 peptide binding displacement, primary biochemical FP (AID 1240); settings: GST-Bcl-B / FITC-TR3 peptide fluorescence polarization; stronger effect = higher value; compound at 3.75 mg/L;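 also: 0% = Bcl-B with tracer peptide and DMSO and 100% = tracer peptide lacking Bcl-B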
Sequence (Q9HD36 whole entry, looked up): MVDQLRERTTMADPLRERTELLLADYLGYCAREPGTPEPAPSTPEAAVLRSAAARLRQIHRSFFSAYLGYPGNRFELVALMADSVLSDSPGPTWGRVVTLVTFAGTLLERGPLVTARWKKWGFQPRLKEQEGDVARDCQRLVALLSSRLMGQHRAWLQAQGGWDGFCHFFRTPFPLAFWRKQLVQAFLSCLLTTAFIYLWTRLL

| Structure (SMILES) | displacement |
| --- | --- |
| COC(=O)N1[C@H](c2ccccc2)[C@@H]1c1ccccc1 | 11.9% |
| Cc1cc(C=C2C(=O)NC(=S)NC2=O)c(C)n1-c1ccc(Cl)cc1 | 36.9% |
| CCC(C)N1CCN(C(=O)COc2ccc(Cl)cc2)CC1 (centres undefined) | 9.2% |
| O=C1NC(=S)NC(=O)C1=Cc1cccc(OS(=O)(=O)c2ccc3ccccc3c2)c1 | 3.4% |
| O=C(Nc1ccc(Br)cc1C(=O)c1ccccc1)c1ccc(F)cc1 | 8.4% |
| O=c1[nH]c2ccccc2c(=O)n1-c1ccccc1 | -12.7% |
| COc1cccc(/C=C2/C(=O)NC(=O)N(c3cccc(C)c3)C2=O)c1O | 3.1% |
| Nc1ccc(Br)cc1C(=O)c1ccc(Cl)cc1Cl | 10% |
| CC(C)CCn1c(=O)c(C(=O)Nc2ccc(I)cc2)c(O)c2ccccc21 | 7.1% |
| CN1C(=O)C(=Cc2ccccc2Cl)C(=O)N(C)C1=O | -0.3% |
| C=CCn1cc(C=C2C(=O)NC(=O)NC2=O)c2ccccc21 | 16.3% |
| COC(=O)C(=O)/C(=C\c1ccc(-c2ccccc2[N+](=O)[O-])o1)C(=O)c1ccccc1 | 56.7% |
| Cc1cc(Cl)ccc1OCC(=O)N1CCN(C)CC1 | -6.7% |
| CC1(C)C(C(=O)Nc2cccc3ccccc23)C1(C)C | 3.9% |
| COc1ccc(OCC(=O)Nc2ccc(Br)cc2C(=O)c2ccccc2)cc1 | -8.4% |
| COc1ccc(CN2C(=O)NC(=O)/C(=C\c3ccoc3)C2=O)cc1 | -114% |
| COc1ccccc1-n1c(/C=C/c2ccccc2O)nc2ccccc2c1=O | -6% |
| COc1cc(C=C2C(=O)NC(=O)NC2=O)ccc1OCc1ccc(C(=O)O)cc1 | 0.6% |
| O=c1c2ccccc2nc(/C=C/c2ccc(O)c(O)c2)n1-c1ccccc1 | 1.9% |
| Cc1ccc(N2C(=O)NC(=O)/C(=C\c3ccccc3OCc3ccc(C(=O)O)cc3)C2=O)cc1 | -9.2% |
| O=C(O)Cn1cc(/C=C2\C(=O)NC(=O)N(c3ccc(Cl)cc3)C2=O)c2ccccc21 | -16.9% |
| O=C(Cn1c[n+]([N-][N+](=O)[O-])cn1)Nc1ccc([N+](=O)[O-])cc1 | 16.4% |
| Cc1cc(/C=C2\C(=O)NC(=O)N(c3cccc(Br)c3)C2=O)c(C)n1C | 126% |
| O/N=C1/C(=C/c2ccccc2)N2CCC1CC2 | 10.6% |
| O=C(CF)NC(Nc1ccc(Br)cc1)C(Cl)(Cl)Cl (centres undefined) | 8.3% |

| Structure (SMILES) | displacement |
| --- | --- |
| Cc1cc(C)cc(N2C(=O)NC(=O)/C(=C\c3cc(C)n(C)c3C)C2=O)c1 | 90.5% |
| Cc1nc2ccccc2c(=O)n1-c1ccc([N+](=O)[O-])cc1 | 11.9% |
| Cc1cc(C=C2C(=O)NC(=O)NC2=O)c(C)n1C | 2.4% |
| Cc1cc([N+](=O)[O-])c(C)cc1-c1ccc(C=C2C(=O)NC(=O)NC2=O)o1 | 8.4% |
| Cc1ccc(NC(=O)C2C(C)(C)C2(C)C)cc1C | 6.9% |
| O=C(ON1CC1(C(F)(F)F)C(F)(F)F)c1ccccc1 (centres undefined) | 3.2% |
| Cc1cccc(N2C(=O)NC(=O)/C(=C/c3ccc(-c4ccc([N+](=O)[O-])cc4C)o3)C2=O)c1 | 76.7% |
| O=C1c2ccccc2-c2onc3c(Br)cc(N4CC4)c1c23 | 178% |
| O=c1[nH]c(=O)n(-c2ccccc2)c(O)c1N=Nc1ccc(Br)cc1 | 120% |
| N#CC(C#N)=Cc1cccc2ccccc12 | 5.7% |
| O=C1NC(=O)N(Cc2ccccc2)C(=O)/C1=C/c1ccc2c(c1)OCO2 | 13.8% |
| Cc1ccc(N2C(=O)NC(=O)/C(=C\c3cn(CC(=O)O)c4ccccc34)C2=O)cc1 | 183% |
| COc1ccc(OC)c(-n2c(O)c(C=C3C=Nc4ccccc43)c(=O)[nH]c2=O)c1 | 118% |
| Cc1nc2cc([N+](=O)[O-])ccc2c(=O)n1-c1ccc(Cl)cc1 | 71.3% |
| COc1ccc(Br)cc1CN1CCN(C(=O)COc2ccccc2)CC1 | 2.5% |
| O=C1NC(=O)C(=Cc2ccc(-c3ccc([N+](=O)[O-])cc3Cl)o2)C(=O)N1 | 66.8% |
| COc1ccc(CN2CCN(Cc3cc(Br)ccc3O)CC2)cc1 | 13.1% |
| Cc1cc(C=C2C(=O)NC(=S)NC2=O)c(C)n1-c1ccc(F)cc1 | 3.8% |
| C(=NCCCN1CCOCC1)c1c[nH]c2ccccc12 | 2.6% |
| Cc1ccccc1-n1c(=S)[nH]c2ccccc2c1=O | -11% and -8.7% |
| O=[N+]([O-])/C=C/c1ccccc1OCc1ccc(Cl)cc1Cl | 4.5% |
| Cc1cc(/C=C2\C(=O)NC(=O)N(c3ccc(Cl)cc3)C2=O)c(C)n1C | 1.7% |
| CC(C)c1ccc(N2C(=O)CC(=O)NC2=O)cc1 | -5.9% |
| CN1C(=O)C(=Cc2ccc(-c3cc(C(=O)O)ccc3Cl)o2)C(=O)N(C)C1=O | -2.5% |
